Data published in PubChem BioAssay AID652105 (National Center for Advancing Translational Sciences (NCATS), 2013).
The whole screen tested about 330,000 compounds, of which about 4,100 (1.2%) were called active. Not shown: some 2% with an inconclusive outcome. This is one part of a sample in which actives are shown more often than they occur. How the source made its calls: active means max response of -50% or lower; inconclusive means between -30% and -50%; inactive means -30% or higher.

Biological target: Phosphatidylinositol 5-phosphate 4-kinase type-2 alpha (Homo sapiens) (UniProt P48426)
Experiment: qHTS for Inhibitors of phosphatidylinositol 5-phosphate 4-kinase (PI5P4K); further: value at the top dose of about 77 µM
Conditions: PI5P4Kalpha enzyme, ADP-Glo luminescence, 60 min; stronger effect = lower value
Outline: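 Reactions run in 0.038 M HEPES pH 7.4, 0.28 mM EGTA, 0.1% CHAPS and 5% DMSO, with PI5P4Kalpha, substrate, compound and 5 microM ATP final, one hour at room temperature. Readout is ADP-Glo luminescence.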
On the % scale 0 is the no-effect control and ±100 the full control effect.

Chain of Phosphatidylinositol 5-phosphate 4-kinase type-2 alpha (Homo sapiens) (P48426 whole entry, looked up): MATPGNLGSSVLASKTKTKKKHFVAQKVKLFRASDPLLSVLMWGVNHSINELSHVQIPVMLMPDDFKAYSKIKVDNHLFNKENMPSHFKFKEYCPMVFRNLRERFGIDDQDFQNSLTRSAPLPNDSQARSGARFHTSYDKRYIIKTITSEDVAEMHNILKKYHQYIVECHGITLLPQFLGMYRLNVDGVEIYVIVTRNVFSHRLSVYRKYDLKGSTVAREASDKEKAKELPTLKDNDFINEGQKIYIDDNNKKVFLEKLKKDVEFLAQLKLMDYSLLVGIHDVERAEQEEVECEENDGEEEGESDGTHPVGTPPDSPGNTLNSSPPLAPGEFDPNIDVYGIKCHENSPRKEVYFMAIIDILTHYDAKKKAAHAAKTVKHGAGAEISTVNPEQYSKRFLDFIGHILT

SMILES | max response
O=C(CNC(=O)C1COc2ccccc2O1)N/N=C/c1cc(Br)c(O)c(Br)c1 (configuration not stated) | -78.5% (active)
O=C(Nc1ccc2c(c1)OCCO2)C1c2ccccc2OCC(=O)N1Cc1ccccn1 (configuration not stated) | 6.39% (inactive)
Cc1ccc(Cc2c(-c3ccco3)nc3ccc(Cl)cn23)cc1 | -53.8% (active)
CCCCCNC(=O)C(c1ccc(OC)cc1)n1c(=O)c(-c2ccccc2)nc2ccccc21 (configuration not stated) | 8.24% (inactive)
COc1cccc(/C=N/NC(=O)c2[nH]nc3c2CCc2ccccc2-3)c1O | -53% (active)
O=c1oc2cc(O)ccc2cc1-c1ccc(F)cc1 | -58.1% (active)
CC(C)C[C@H]1CNC(=O)C(=O)N1C[C@H]1CCCN1C[C@H](Cc1ccc(O)cc1)N1C[C@H](CC(C)C)N(CC2CCCCCC2)C(=O)C1=O | -0.421% (inactive)
Cc1cccc(-c2cnc(C(O)c3ccc4ccccc4c3)[nH]2)c1 (configuration not stated) | -4.33% (inactive)
CCOc1ccc(-n2c(O)c(/C=N/c3ccnn3Cc3ccncc3)c3ccccc3c2=O)cc1 | 1.64% (inactive)
Cc1cccc(C)c1-n1nnnc1C1(C)CCC(=O)N1CCOc1ccccc1 (configuration not stated) | 6.34% (inactive)
COC(=O)c1ccc2nc(-c3ccc(F)cc3)c(Cc3ccc(C)cc3)n2c1 | 0.932% (inactive)
Nc1ncnc2c1ncn2[C@@H]1O[C@H](C(=O)NS(=O)(=O)c2c(Cl)nc3sccn23)[C@@H](O)[C@H]1O | -5.36% (inactive)
COC(=O)[C@]12CCCCC=C1N(Cc1ccc(Cl)cc1Cl)C(=O)[C@H](CC(=O)NCc1cccc3ccccc13)C2 | 20.1% (inactive)
CCc1cc(-c2nnn(CCC3COCCO3)c2CC)ccc1-c1cn(Cc2ccc3ccccc3c2)nn1 (configuration not stated) | 10.5% (inactive)
O=C(N/N=C\c1cc(Br)c(Br)o1)C1COc2ccccc2O1 (configuration not stated) | 1.1% (inactive)
O=C(CCc1ccccc1)Nc1nn[nH]n1 | -6.47% (inactive)
CCOc1ccc2[nH]c(C(=O)N/N=C/c3cccc(OC)c3OC)cc2c1 | 8.06% (inactive)
CCCOc1ccc(Cn2c(O)cc(=O)[nH]c2=O)cc1 | -26.6% (inactive)
O=c1[nH]c(N2CCOCC2)nc2ccccc12 | -4.73% (inactive)
COc1ccc(C(C(=O)Nc2c(C)cccc2C)N2CCN(c3ccc(C)cc3)CC2)cc1 (configuration not stated) | 5.89% (inactive)
CC[C@@H]1Cc2cc(O)ccc2C2=C1c1ccc(O)cc1C[C@H]2CC | -54.7% (active)

SMILES | max response
CC1(C)Cc2ccccc2-c2[nH]c(=S)[nH]c(=O)c21 | -19.7% (inactive)
Cc1ccc(/C([O-])=C(/C(=S)NCc2ccco2)[n+]2ccccc2)cc1[N+](=O)[O-] | -51.3% (active)
OC(c1ccccc1)(c1ccccc1)C1CCN(CCCOc2ccccc2)CC1 | -3.47% (inactive)
OC(c1ccccc1)c1nc(-c2cnc3ccccc3c2)cs1 (configuration not stated) | -0.318% (inactive)
CC(=O)N1c2ccc(S(=O)(=O)NCCC(=O)N(C)C3CCCCC3)cc2CC1C (configuration not stated) | -54.5% (active)
CC(C)Nc1nc(NCCOc2ccccc2Cl)c2sccc2n1 | -24.4% (inactive)
O=C1NC[C@@H](CCCCN2CCN(CCc3ccc(O)cc3)C(=O)C2=O)N(CC2CCCCC2)C1=O | -1.17% (inactive)
CCCCOCCCNC(=O)C[C@@H]1C[C@@]2(C(=O)OC)CCCCC=C2N(CCC2=CCCCC2)C1=O | 17.9% (inactive)
COc1cc2c(C(=O)O)c(C)n(C)c2c2ccccc12 | -2.64% (inactive)
O=[n+]1c2c(n([O-])c3cc(Br)ccc31)CCC2 | -56.6% (active)
O=C(Nc1ccc(N2CCOCC2)cc1)c1cccc2c(-c3ccc(F)c(F)c3)coc12 | 5.02% (inactive)
CC(=O)Nc1ccc(C=Cc2ccc([N+](=O)[O-])cc2)cc1 | -5.32% (inactive)
O=C(NCc1ccc(F)cc1)c1cc(C2CCCCN2C(=O)c2ccccn2)on1 (configuration not stated) | -11.1% (inactive)
CN1OC[C@@H]2CN(S(=O)(=O)c3cccc(C(F)(F)F)c3)[C@H](c3ccc(-c4cc5ccccc5o4)cc3)C[C@@H]21 | 4.81% (inactive)
CC(C)N(C(=O)CSc1nnc(NC2CC2)s1)c1ccccc1 | 2.4% (inactive)
S=c1[nH]nc(-c2cc(-c3ccsc3)n[nH]2)n1-c1ccccc1 | -10.2% (inactive)
CCCNC(=O)C1(C)CCCN(Cc2cccc(C(F)(F)F)c2)C1 (configuration not stated) | -5.32% (inactive)
C=CCC[C@H](CCCCC)OC(=O)/C=C/[C@H](O)[C@@H](O)C[C@@H](O)CC=C | 17.1% (inactive)
CC(C)(C)C1CCC(=O)N2CCC[C@]2(c2ccccc2)C1 (some centres not stated) | -0.325% (inactive)
C=CCc1cccc(/C=N/NC(=O)COc2ccc(-n3cnnn3)cc2)c1O | -0.249% (inactive)
O=C(Nc1ccc(Cl)cc1)C1Cc2c(-c3ccc4c(c3)OCO4)ccnc2O1 (configuration not stated) | -13.4% (inactive)
